The text below walks through data of PubChem BioAssay (NCI).

The nature of assay [1]: NCI Yeast Anticancer Drug Screen. Data for the rad50 strain (AID 155).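 Also: 0% = growth of vehicle-only cultures of the same strain.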 The settings on record: S. cerevisiae rad50 strain growth inhibition, hits give high values. Put shortly: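 Yeast carrying a defined DNA repair defect were exposed to test compounds, and growth was compared with vehicle-treated controls to give percent inhibition.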
A short description of assay [2]: NCI Yeast Anticancer Drug Screen. Data for the mec2-1 strain (AID 157). As to conditions: S. cerevisiae mec2-1 strain, hits give high values. The essentials: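 Test agents were screened against the mec2-1 yeast strain, with defined DNA repair or cell cycle alteration. Growth was scored as inhibition against vehicle-only controls.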
Assay [3] in a line: NCI Yeast Anticancer Drug Screen. Data for the sgs1 mgt1 strain (AID 161).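 Also: 0% = growth of cultures given vehicle only.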 As to conditions: S. cerevisiae sgs1 mgt1 strain, hits give high values. Put shortly:
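Read-out: growth inhibition vs vehicle controls. Cells: mutant yeast strain deficient in DNA damage repair.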

Assay [4] in a line: NCI Yeast Anticancer Drug Screen. Data for the cln2 rad14 strain (AID 165).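 Also: 0% = growth equal to vehicle treated cultures.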 As to conditions: S. cerevisiae cln2 rad14 strain, hits give high values. Put shortly: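 Growth of compound-exposed yeast (cln2 rad14 genotype) measured and expressed as inhibition relative to vehicle.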
A short description of assay [5]: NCI Yeast Anticancer Drug Screen. Data for the bub3 strain (AID 167). As to conditions: S. cerevisiae bub3 mutant strain, hits give high values. The essentials:
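Compounds were applied to a genetically altered yeast strain carrying a cell-cycle control defect. Growth inhibition was scored against vehicle-treated controls.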

Assay [6] can be described thus: NCI Yeast Anticancer Drug Screen. Data for the mlh1 rad18 strain (AID 175). The settings on record: S. cerevisiae mlh1 rad18 strain growth inhibition, hits give high values. The essentials:
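In this whole-cell yeast screen, a strain with altered DNA damage repair is challenged with compound, and its growth is measured against matched vehicle-treated controls.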

The mark [7] stands for this setting: at 5.0 µM (retest, dose inferred, filed as 0.5).
Setting [8] is: at 50.0 µM (retest, dose inferred, filed as 5.0).

The panel holds about 79,000 compounds, 15% with a hit somewhere; the sample as a whole holds those more often. A number with no mark means an inactive call. The source made the active and inactive calls. Rule as the data show it: active = growth inhibition above about 70%; inactive = the rest.

As for `CCC[CH2][Sn]([CH2]CCC)([O]C(=O)c1cccc(F)c1)[O]C(=O)c1cccc(F)c1`, the growth inhibition in assay [1] (setting [7]) is 26%; in assay [1] (setting [8]), 26%; in assay [1] (at 50.0 µM) it was 51.5%; in assay [2] (setting [7]) it was -2%; in assay [2] (setting [8]) it was -2%; in assay [2] (at 50.0 µM), 33.5%. In addition, the growth inhibition in assay [3] (setting [7]) is -1%; in assay [3] (setting [8]), -1%; in assay [3] (at 50.0 µM), 73.2% (active); in assay [4] (setting [7]), 10%; in assay [4] (setting [8]) it was 10%; in assay [4] (at 50.0 µM) it was 14.9%. Also, the growth inhibition was -2% in assay [5] (setting [7]); -2% in assay [5] (setting [8]); 49.9% in assay [5] (at 50.0 µM); -1% in assay [6] (setting [7]); -1% in assay [6] (setting [8]); 53% in assay [6] (at 50.0 µM).
For `CCOC(=O)C[n+]1c(C)cc(-c2ccccc2)cc1C`, the growth inhibition was -2% in assay [1] (setting [7]); 1% in assay [1] (setting [8]); 13.6% in assay [1] (at 50.0 µM); 7% in assay [2] (setting [7]); -15% in assay [2] (setting [8]); 6.3% in assay [2] (at 50.0 µM). The growth inhibition was -1% in assay [3] (setting [7]); -3% in assay [3] (setting [8]); 12.2% in assay [3] (at 50.0 µM); -1% in assay [4] (setting [7]); 2% in assay [4] (setting [8]); 28.1% in assay [4] (at 50.0 µM). The growth inhibition in assay [5] (setting [7]) was 24%; in assay [5] (setting [8]), -4%; in assay [5] (at 50.0 µM), 14.2%; in assay [6] (setting [7]), 9%; in assay [6] (setting [8]), 21%; in assay [6] (at 50.0 µM), 7.55%.
Turning to `Cc1ccc(I)c(C(C)(C)O)c1`, the growth inhibition is 4% in assay [1] (setting [7]); 71% (active) in assay [1] (setting [8]); 94.8% (active) in assay [1] (at 50.0 µM); 4% in assay [2] (setting [7]); 75% (active) in assay [2] (setting [8]); 56.6% in assay [2] (at 50.0 µM). In addition, the growth inhibition is 4% in assay [3] (setting [7]); 77% (active) in assay [3] (setting [8]); 58.6% in assay [3] (at 50.0 µM); 1% in assay [4] (setting [7]); 30% in assay [4] (setting [8]); 30.8% in assay [4] (at 50.0 µM). Besides, the growth inhibition is -1% in assay [5] (setting [7]); 86% (active) in assay [5] (setting [8]); 95.2% (active) in assay [5] (at 50.0 µM); 7% in assay [6] (setting [7]); 91% (active) in assay [6] (setting [8]); 70.2% (active) in assay [6] (at 50.0 µM).
Turning to `C=C1C(=O)OC2C1CC1OC2C(C)CCC/C(C)=C\CCC1(C)O` (configuration not stated), the growth inhibition in assay [1] (setting [7]) was 2%; in assay [1] (setting [8]) it was 8%; in assay [1] (at 50.0 µM), 92.5% (active); in assay [2] (setting [7]), 2%; in assay [2] (setting [8]), 25%; in assay [2] (at 50.0 µM) it was 92.8% (active). The growth inhibition in assay [3] (setting [7]) is 2%; in assay [3] (setting [8]), 34%; in assay [3] (at 50.0 µM) it was 94.1% (active); in assay [4] (setting [7]) it was -6%; in assay [4] (setting [8]), -8%; in assay [4] (at 50.0 µM), 91.8% (active). Besides, the growth inhibition in assay [5] (setting [7]) is -1%; in assay [5] (setting [8]) it was 8%; in assay [5] (at 50.0 µM), 92.4% (active); in assay [6] (setting [7]) it was 1%; in assay [6] (setting [8]) it was 20%; in assay [6] (at 50.0 µM), 92.6% (active).
As for `CCOC(=O)/C=C/c1ccc([N+](=O)[O-])o1`, the growth inhibition in assay [1] (setting [7]) is 18%; in assay [1] (setting [8]), 91% (active); in assay [1] (at 50.0 µM), 73.2% (active); in assay [2] (setting [7]) it was 3%; in assay [2] (setting [8]) it was 72% (active); in assay [2] (at 50.0 µM) it was 31.4%. The growth inhibition in assay [3] (setting [7]) was 21%; in assay [3] (setting [8]), 93% (active); in assay [3] (at 50.0 µM), 91.5% (active); in assay [4] (setting [7]), 4%; in assay [4] (setting [8]), 58%; in assay [4] (at 50.0 µM) it was 34.5%. In addition, the growth inhibition in assay [5] (setting [7]) was 11%; in assay [5] (setting [8]) it was 82% (active); in assay [5] (at 50.0 µM) it was 27.1%; in assay [6] (setting [7]), 28%; in assay [6] (setting [8]), 93% (active); in assay [6] (at 50.0 µM) it was 85.5% (active).
Regarding `NC(=O)NN=C1CSSC1`, the growth inhibition was 7% in assay [1] (setting [7]); 48% in assay [1] (setting [8]); 96.2% (active) in assay [1] (at 50.0 µM); 4% in assay [2] (setting [7]); 23% in assay [2] (setting [8]); 76.5% (active) in assay [2] (at 50.0 µM). Besides, the growth inhibition in assay [3] (setting [7]) was 3%; in assay [3] (setting [8]), 34%; in assay [3] (at 50.0 µM), 58%; in assay [4] (setting [7]), -9%; in assay [4] (setting [8]) it was -6%; in assay [4] (at 50.0 µM), -3.8%. The growth inhibition in assay [5] (setting [7]) is 1%; in assay [5] (setting [8]), 2%; in assay [5] (at 50.0 µM), 77.8% (active); in assay [6] (setting [7]), -1%; in assay [6] (setting [8]), 72% (active); in assay [6] (at 50.0 µM) it was 94.2% (active).
With `Cc1cc(N/N=C/c2cccc3ccccc23)c2cc3c(cc2n1)OCO3`, the growth inhibition is 7% in assay [1] (setting [7]); 72% (active) in assay [1] (setting [8]); 99.2% (active) in assay [1] (at 50.0 µM); 2% in assay [2] (setting [7]); 79% (active) in assay [2] (setting [8]); 99% (active) in assay [2] (at 50.0 µM). The growth inhibition was 27% in assay [3] (setting [7]); 72% (active) in assay [3] (setting [8]); 99.1% (active) in assay [3] (at 50.0 µM); -6% in assay [4] (setting [7]); 56% in assay [4] (setting [8]); 97.8% (active) in assay [4] (at 50.0 µM). The growth inhibition in assay [5] (setting [7]) was -3%; in assay [5] (setting [8]) it was 75% (active); in assay [5] (at 50.0 µM), 99.2% (active); in assay [6] (setting [7]) it was 20%; in assay [6] (setting [8]) it was 91% (active); in assay [6] (at 50.0 µM), 98.5% (active).
Regarding `NNc1c(Cl)c(F)c(Cl)c(F)c1Cl`, the growth inhibition in assay [1] (setting [7]) is 13%; in assay [1] (setting [8]), 17%; in assay [1] (at 50.0 µM), 21.6%; in assay [2] (setting [7]), 5%; in assay [2] (setting [8]), 17%; in assay [2] (at 50.0 µM) it was 36.5%. Besides, the growth inhibition was 4% in assay [3] (setting [7]); 26% in assay [3] (setting [8]); 47.5% in assay [3] (at 50.0 µM); 13% in assay [4] (setting [7]); 24% in assay [4] (setting [8]); 34.2% in assay [4] (at 50.0 µM). Also, the growth inhibition is 3% in assay [5] (setting [7]); 24% in assay [5] (setting [8]); 54.7% in assay [5] (at 50.0 µM); 17% in assay [6] (setting [7]); 24% in assay [6] (setting [8]); 66.7% in assay [6] (at 50.0 µM).
With `CCCCN(CCCC)Cc1ccc(NC(C(=O)c2ccccc2)c2ccccc2)cc1` (configuration not stated), the growth inhibition in assay [1] (setting [7]) was -5%; in assay [1] (setting [8]), 46%; in assay [1] (at 50.0 µM), 85.8% (active); in assay [2] (setting [7]) it was 25%; in assay [2] (setting [8]), 49%; in assay [2] (at 50.0 µM), 82.2% (active). The growth inhibition in assay [3] (setting [7]) was 5%; in assay [3] (setting [8]), 86% (active); in assay [3] (at 50.0 µM) it was 93.8% (active); in assay [4] (setting [7]) it was -1%; in assay [4] (setting [8]) it was 34%; in assay [4] (at 50.0 µM) it was 97.2% (active). Besides, the growth inhibition in assay [5] (setting [7]) is 0%; in assay [5] (setting [8]) it was 52%; in assay [5] (at 50.0 µM), 90.5% (active); in assay [6] (setting [7]), 22%; in assay [6] (setting [8]), 72% (active); in assay [6] (at 50.0 µM), 98.7% (active).
